Activity calls are given as the source filed them. Calls come from the whole dose curve; as a rule, active = well fitted inhibition curve with a large enough effect; inactive = flat fitted curve, though single readings scatter. Square brackets hold non-standard residues; d marks the D form. Peptide text beside a SMILES is read from it. Dolaproine = CO[C@@H]([C@@H]1CCCN1)[C@@H](C)C(=O)O; Dil = CC[C@H](C)[C@H](NC)[C@@H](CC(=O)O)OC; NMeV = CN[C@H](C(=O)O)C(C)C

These results are taken from PubChem BioAssay AID2202239 (National Center for Advancing Translational Sciences (NCATS), 2025).

The nature of this assay: Identification of antibody-drug conjugate (ADC) payloads which are substrates of ATP-binding cassette drug efflux transporters: ABCB1-HeLa-KB-8-5-11 cell line with tariquidar. Conditions: KB-8-5-11 (P-gp) + tariquidar, viability, CellTiter-Glo, 48 h. An excerpt:
Antibody-drug conjugates (ADCs) feature an antibody recognizing a specific protein joined to a potent toxic payload. Numerous antibody-drug conjugates have received FDA approval; however, clinical resistance arises. Resistance mechanisms include decreased expression or mutation of the antibody target, impaired payload release, or increased expression of ATP-binding cassette (ABC) efflux transporters associated with multidrug resistance. We therefore sought to characterize the interaction of ABC multidrug transporters with ADC payloads. We performed a high-throughput screen with 27 common ADC payloads using cells lines expressing ABC transporters P-glycoprotein (P-gp, encoded by ABCB1) or ABCG2 (encoded by ABCG2). Confirmatory assays were also performed using cells transfected to express P-gp, ABCG2, or MRP1 (encoded by ABCC1). Several commonly used ADC payloads were substrates of P-gp, including calicheamicin gamma1, monomethyl auristatin E, DM1, and DM4. All the pyrrolobenzodiazepines tested - SJG136, SGD-1882, SG2057, and SG3199 - were substrates of P-gp, ABCG2, and MRP1. […] These findings highlight the risk of transporter-mediated resistance with certain ADC payloads and underscore the importance of selecting payloads that evade ABC transporter recognition in future ADC development.
HEK-293 cells were transfected with empty vector (pcDNA) or vector containing the human ABCB1 (MDR-19), ABCG2 (R-5), or ABCC1 gene (MRP1) and were maintained in EMEM with 2 mg/mL G418 added to maintain transporter expression. The HeLa derivative KB-3-1 and the P-gp overexpressing KB-8-5-11 subline were maintained in DMEM; KB-8-5-11 additionally received 100 ng/mL colchicine. H460 parental cells were obtained from the Division of Cancer Treatment and Diagnosis Tumor Repository, National Cancer Institute at Frederick, MD and were cultured in RPMI. The ABCG2 expressing subline H460 MX20 was generated by selecting H460 cells in 20 nM mitoxantrone. Media in all cases was supplemented with 10% FBS and 1% penicillin-streptomycin. We explored 27 common ADC payloads, in two orthogonal, paired cell line sets-a drug selected and transfected set for each transporter--to identify substrates of the ABC transporters P-gp and ABCG2. Compounds were sourced from Levena Biopharma (San Diego, CA), Selleck Chem (Houston, TX), ChemieTek (Indianapolis, IN), or Microsource Discovery Systems (Gaylordsville, CT). Screening was performed as previously described. Briefly, cells were plated at a density of 500 cells/well in 1536 well plates with compounds added using a 1536-head pin tool (Kalypsys, San Diego CA). Cells were incubated with cytotoxic drugs and processed with CellTiter Glo reagent (Promega, Madison, WI) to determine viability after 48 hours. P-gp substrates were identified by comparing compound activity between paired sets of low-expressing (sensitive) and over-expressing (resistant) cell lines.
Consider `COC(=O)c1cc2c3c(cc(O)c2[nH]1)N(C(=O)c1cc2cc(OC)c(OC)c(OC)c2[nH]1)CC3CCl` (stereo not drawn), for which the Potency is 0.6 nM (active).

In the case of `CC[C@]1(O)CC2CN(CCc3c([nH]c4ccccc34)[C@@](C(=O)OC)(c3cc4c(cc3OC)N(C)[C@H]3[C@@](O)(C(=O)OC)[C@H](OC(C)=O)[C@]5(CC)C=CCN6CC[C@]43[C@@H]65)C2)C1` (stereo partly drawn), the Potency is 6.7 nM (active).

Regarding `CCc1c2c(nc3ccc(O)cc13)-c1cc3c(c(=O)n1C2)COC(=O)[C@]3(O)CC`, the Potency was 298 nM (active).

On to `Cc1nc(Nc2ncc(C(=O)Nc3c(C)cccc3Cl)s2)cc(N2CCN(CCO)CC2)n1`, for which the Potency is 13300 nM (active).

Regarding `COc1cccc2c1C(=O)c1c(O)c3c(c(O)c1C2=O)C[C@@](O)(C(=O)CO)C[C@@H]3O[C@H]1C[C@H](N)[C@H](O)[C@H](C)O1`, the Potency is 236 nM (active).

Take `COc1ccc(C2=CN3C(=O)c4cc(OC)c(OCCCOc5cc6c(cc5OC)C(=O)N5C=C(c7ccc(N)cc7)C[C@@H]5C=N6)cc4N=C[C@H]3C2)cc1`: the Potency was 59.4 nM (active).

`CC[C@H](C)[C@@H]([C@@H](CC(=O)N1CCC[C@H]1[C@H](OC)[C@@H](C)C(=O)N[C@@H](Cc1ccccc1)C(=O)O)OC)N(C)C(=O)[C@@H](NC(=O)[C@@H](NC)C(C)C)C(C)C` (H-[NMeV]V[Dil][Dolaproine]F-OH): the Potency is 37.5 nM (active).

As to `CC[C@H](C)[C@@H]([C@H](N)CC(=O)N1CCC[C@H]1[C@H](OC)[C@@H](C)C(=O)N[C@@H](Cc1ccccc1)c1nccs1)N(C)C(=O)[C@@H](NC(=O)[C@H](C(C)C)N(C)C)C(C)C`, the Potency is 0.0472 nM (active).
